From the supplement of paper PMC10849652
About 8,800 targets were measured; listed, in parts, are those with a hit and a random draw of the rest. About 0.5% of all pairs of compound and target were hits.

Assays:
Experiment in all cases: log2 fold change, soluble protein after heating vs DMSO (PISA); higher = thermal stabilisation; K562 lysate, 10 uM; active = over 0.2 and 3.5 SD of the protein, either way, in both replicates (recomputed)
lapatinib = compound: CS(=O)(=O)CCNCc1ccc(-c2ccc3ncnc(Nc4ccc(OCc5cccc(F)c5)c(Cl)c4)c3c2)o1 [lapatinib]
How it was run: (§1)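 K562 pellets were dounce-homogenised in PBS pH 7.4 with 1 mM MgCl2, and the crude extract at 1 mg/mL protein was treated with 10 μM compound for 30 min. Aliquots were heated for 3 min across 48°C-58°C, pooled, and brought to 0.5% NP-40 at 4°C; soluble protein was the supernatant after 21,000xg for 90 min. Soluble protein was quantified by TMTpro 16plex LC-MS/MS with channel sums equalised, and reported as log2 fold change in thermal stability against DMSO controls, with values from duplicates.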

pictilisib = compound: CS(=O)(=O)N1CCN(Cc2cc3nc(-c4cccc5[nH]ncc45)nc(N4CCOCC4)c3s2)CC1 [pictilisib]
How it was run: as §1

crizotinib = compound: C[C@@H](Oc1cc(-c2cnn(C3CCNCC3)c2)cnc1N)c1c(Cl)ccc(F)c1Cl [crizotinib]
How it was run: as §1

[1] = compound: C[C@H](C1=CC=C(C=C1)C(=O)NC2=C3C=CNC3=NC=C2)N
How it was run: as §1

duvelisib = compound: C[C@H](Nc1ncnc2nc[nH]c12)c1cc2cccc(Cl)c2c(=O)n1-c1ccccc1 [duvelisib]
How it was run: as §1

gandotinib = compound: Cc1cc(Nc2cc(CN3CCOCC3)c3nc(C)c(Cc4ccc(Cl)cc4F)n3n2)n[nH]1 [gandotinib]
How it was run: as §1

doramapimod = compound: Cc1ccc(-n2nc(C(C)(C)C)cc2NC(=O)Nc2ccc(OCCN3CCOCC3)c3ccccc23)cc1 [doramapimod]
How it was run: as §1

bafetinib = compound: Cc1ccc(NC(=O)c2ccc(CN3CC[C@H](N(C)C)C3)c(C(F)(F)F)c2)cc1Nc1nccc(-c2cncnc2)n1 [bafetinib]
How it was run: as §1

[2] = compound: Cc1cccc(CC(=O)N2CCc3c2ccc(-c2cn(C)c4ncnc(N)c24)c3F)n1
How it was run: as §1

tozasertib = compound: Cc1cc(Nc2cc(N3CCN(C)CC3)nc(Sc3ccc(NC(=O)C4CC4)cc3)n2)n[nH]1 [tozasertib]
How it was run: as §1

Measured: log2 fold change

SIX5 (UniProt Q8N196)
inactive: lapatinib -0.105 | pictilisib 0.015 | crizotinib -0.075 | [1] 0.22 | duvelisib 0.039 | doramapimod 0.143 | bafetinib -0.009 | [2] -0.306
active: gandotinib -0.48

SPR (UniProt P35270)
UniProt P35270, sequence (P35270 whole entry, looked up): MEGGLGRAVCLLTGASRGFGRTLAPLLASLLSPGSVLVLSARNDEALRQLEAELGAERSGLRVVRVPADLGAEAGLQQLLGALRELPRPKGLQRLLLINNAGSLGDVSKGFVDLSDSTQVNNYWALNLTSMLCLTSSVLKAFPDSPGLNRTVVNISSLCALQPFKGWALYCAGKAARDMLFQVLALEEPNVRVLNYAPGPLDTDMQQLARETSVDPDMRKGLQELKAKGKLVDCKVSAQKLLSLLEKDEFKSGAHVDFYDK
active: pictilisib 0.472 | gandotinib 0.467
inactive: lapatinib -0.015 | crizotinib 0.276 | [1] -0.029 | duvelisib -0.059 | tozasertib 0.025 | doramapimod -0.06 | bafetinib -0.09 | [2] -0.117

SOAT1 (UniProt P35610)
UniProt P35610, sequence (P35610 whole entry, looked up): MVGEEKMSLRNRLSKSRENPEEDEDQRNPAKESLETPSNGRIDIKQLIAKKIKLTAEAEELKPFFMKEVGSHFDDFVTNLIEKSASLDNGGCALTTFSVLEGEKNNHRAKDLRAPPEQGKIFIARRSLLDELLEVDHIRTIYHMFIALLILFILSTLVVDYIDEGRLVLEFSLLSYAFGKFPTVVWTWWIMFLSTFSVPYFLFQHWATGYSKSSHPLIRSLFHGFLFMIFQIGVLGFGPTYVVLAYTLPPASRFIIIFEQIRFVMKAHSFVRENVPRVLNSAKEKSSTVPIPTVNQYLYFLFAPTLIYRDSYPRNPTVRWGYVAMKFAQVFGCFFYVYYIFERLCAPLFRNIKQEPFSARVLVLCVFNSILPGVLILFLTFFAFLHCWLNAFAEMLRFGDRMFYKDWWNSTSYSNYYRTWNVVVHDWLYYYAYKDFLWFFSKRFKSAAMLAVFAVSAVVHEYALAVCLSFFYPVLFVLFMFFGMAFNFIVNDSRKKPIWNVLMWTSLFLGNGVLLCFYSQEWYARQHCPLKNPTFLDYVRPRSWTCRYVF
inactive: lapatinib 0.027 | pictilisib -0.004 | crizotinib -0.022 | [1] -0.079 | duvelisib -0.016 | gandotinib 0.005 | tozasertib 0.009 | doramapimod 0.157 | bafetinib 0.029 | [2] 0.141

SLC38A1 (UniProt Q9H2H9)
UniProt Q9H2H9, sequence (Q9H2H9 whole entry, looked up): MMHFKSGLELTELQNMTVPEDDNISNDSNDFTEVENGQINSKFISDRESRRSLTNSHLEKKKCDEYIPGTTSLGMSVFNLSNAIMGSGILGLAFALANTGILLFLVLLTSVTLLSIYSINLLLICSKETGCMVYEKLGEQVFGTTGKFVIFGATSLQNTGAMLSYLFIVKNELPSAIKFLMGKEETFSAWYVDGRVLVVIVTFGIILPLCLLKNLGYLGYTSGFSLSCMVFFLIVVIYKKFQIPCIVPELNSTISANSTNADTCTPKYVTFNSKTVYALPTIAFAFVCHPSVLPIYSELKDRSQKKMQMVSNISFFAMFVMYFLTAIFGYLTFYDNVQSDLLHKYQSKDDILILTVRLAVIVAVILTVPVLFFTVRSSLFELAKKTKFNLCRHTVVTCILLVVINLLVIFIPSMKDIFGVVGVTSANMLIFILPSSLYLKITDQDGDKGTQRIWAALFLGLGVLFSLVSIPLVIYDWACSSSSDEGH
inactive: lapatinib -0.008 | pictilisib -0.01 | crizotinib -0.064 | [1] -0.218 | duvelisib 0.048 | gandotinib 0.096 | tozasertib 0.026 | doramapimod -0.009 | bafetinib 0.003 | [2] 0.095

SLC25A17 (UniProt O43808)
inactive: lapatinib -0.033 | pictilisib 0.015 | crizotinib -0.052 | duvelisib 0.029 | gandotinib 0.072 | tozasertib -0.069 | doramapimod 0.007 | bafetinib -0.066 | [2] 0.085
active: [1] -0.303

SF3B6 (UniProt Q9Y3B4)
inactive: lapatinib -0.01 | pictilisib -0.083 | crizotinib -0.008 | [1] 0.009 | duvelisib 0.059 | gandotinib -0.069 | tozasertib -0.188 | doramapimod 0.047 | bafetinib -0.009 | [2] -0.058

SNAP23 (UniProt O00161)
UniProt O00161, sequence (O00161 whole entry, looked up): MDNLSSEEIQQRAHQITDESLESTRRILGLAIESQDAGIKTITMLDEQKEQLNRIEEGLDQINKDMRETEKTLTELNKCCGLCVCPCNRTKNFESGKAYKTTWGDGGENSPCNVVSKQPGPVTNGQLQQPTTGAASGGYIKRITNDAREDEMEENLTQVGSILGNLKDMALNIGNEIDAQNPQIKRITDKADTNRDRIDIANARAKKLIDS
inactive: lapatinib 0.005 | pictilisib -0.035 | crizotinib 0.067 | [1] 0.034 | duvelisib -0.004 | gandotinib 0.007 | tozasertib 0.005 | doramapimod 0.002 | bafetinib 0.059 | [2] -0.05

SLC22A18 (UniProt Q96BI1)
UniProt Q96BI1, sequence (Q96BI1 whole entry, looked up): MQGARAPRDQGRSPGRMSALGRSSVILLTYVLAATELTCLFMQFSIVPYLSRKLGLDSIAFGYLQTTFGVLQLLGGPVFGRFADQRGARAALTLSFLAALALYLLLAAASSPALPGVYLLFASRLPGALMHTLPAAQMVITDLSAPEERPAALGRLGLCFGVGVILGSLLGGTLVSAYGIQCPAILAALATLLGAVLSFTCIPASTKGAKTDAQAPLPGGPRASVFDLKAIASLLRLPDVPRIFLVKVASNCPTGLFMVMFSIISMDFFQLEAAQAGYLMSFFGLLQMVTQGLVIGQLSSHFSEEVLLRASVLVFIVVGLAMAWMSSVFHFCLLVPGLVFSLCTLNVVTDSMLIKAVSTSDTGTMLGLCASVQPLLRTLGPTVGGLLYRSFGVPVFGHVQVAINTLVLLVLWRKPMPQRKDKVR
inactive: lapatinib 0.072 | pictilisib 0.026 | crizotinib -0.064 | [1] -0.094 | gandotinib 0.147 | tozasertib -0.004 | doramapimod 0.032 | bafetinib -0.001 | [2] 0.033

SLC27A4 (UniProt Q6P1M0)
inactive: lapatinib -0.052 | pictilisib -0.005 | crizotinib -0.049 | [1] -0.04 | duvelisib 0.037 | gandotinib 0.095 | tozasertib -0.045 | doramapimod 0.149 | bafetinib -0.057 | [2] 0.052

STAU1 isoform 3 (UniProt O95793)
inactive: pictilisib 0.048 | crizotinib 0.049 | [1] -0.298 | gandotinib 0.112 | doramapimod 0.269 | bafetinib -0.086 | [2] 0.078

SPAG1 (UniProt Q07617)
inactive: lapatinib -0.058 | pictilisib 0.17 | crizotinib 0 | doramapimod -0.025 | bafetinib -0.265

SLCO4A1 (UniProt Q96BD0)
active: pictilisib -0.687
inactive: [1] 0.016 | gandotinib 0.062 | bafetinib -0.334 | [2] 0.012

SHC1 (UniProt P29353)
inactive: [1] 0.029 | gandotinib -0.033 | [2] 0.009

SLU7 (UniProt O95391)
UniProt O95391, sequence (O95391 whole entry, looked up): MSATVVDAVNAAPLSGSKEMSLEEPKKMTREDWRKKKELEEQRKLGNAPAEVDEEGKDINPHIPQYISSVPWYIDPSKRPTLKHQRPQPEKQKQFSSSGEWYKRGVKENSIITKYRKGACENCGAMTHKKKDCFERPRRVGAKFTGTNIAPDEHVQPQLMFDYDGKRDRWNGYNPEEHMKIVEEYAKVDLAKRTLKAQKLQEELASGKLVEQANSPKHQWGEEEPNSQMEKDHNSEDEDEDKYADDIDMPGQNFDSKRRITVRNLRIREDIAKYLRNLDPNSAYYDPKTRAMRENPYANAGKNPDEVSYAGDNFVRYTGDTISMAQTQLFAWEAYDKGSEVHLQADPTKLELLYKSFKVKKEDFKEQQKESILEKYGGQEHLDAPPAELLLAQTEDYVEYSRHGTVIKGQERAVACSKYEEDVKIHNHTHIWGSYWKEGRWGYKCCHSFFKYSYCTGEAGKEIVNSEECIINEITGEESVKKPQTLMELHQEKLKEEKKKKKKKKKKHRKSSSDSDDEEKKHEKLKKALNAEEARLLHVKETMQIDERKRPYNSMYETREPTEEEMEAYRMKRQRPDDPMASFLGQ
inactive: pictilisib 0.006 | crizotinib 0.054 | [1] -0.187 | duvelisib 0.06 | gandotinib 0.255 | tozasertib 0.028 | doramapimod -0.099 | bafetinib -0.267
active: [2] 0.367

STMN3 (UniProt Q9NZ72)
inactive: lapatinib -0.017 | pictilisib -0.08 | crizotinib 0.009 | duvelisib -0.023 | tozasertib -0.023 | doramapimod -0.003 | bafetinib 0.041

TAF11 (UniProt Q15544)
inactive: lapatinib 0.003 | crizotinib -0.085 | [1] -0.036 | duvelisib -0.06 | gandotinib 0.026 | tozasertib 0.102 | doramapimod 0.023 | [2] 0

SLC41A1 (UniProt Q8IVJ1)
inactive: lapatinib -0.059 | crizotinib 0.141 | [1] -0.09 | gandotinib 0.136 | tozasertib -0.016 | doramapimod 0.01 | [2] 0.113

SSX5 isoform 2 (UniProt O60225)
inactive: lapatinib 0.042 | pictilisib 0.082 | [1] -0.476 | gandotinib 0.092 | tozasertib 0.085 | bafetinib -0.04 | [2] 0.183

SMPD2 (UniProt O60906)
inactive: lapatinib 0.015 | [1] 0.106 | duvelisib 0.107 | gandotinib -0.051 | tozasertib -0.031 | [2] 0.03

SNRPD2 (UniProt K7EJB5)
inactive: lapatinib 0.005 | crizotinib -0.202 | duvelisib 0.014 | tozasertib 0.051 | doramapimod 0.105

STK38L (UniProt Q9Y2H1)
UniProt Q9Y2H1, sequence (Q9Y2H1 whole entry, looked up): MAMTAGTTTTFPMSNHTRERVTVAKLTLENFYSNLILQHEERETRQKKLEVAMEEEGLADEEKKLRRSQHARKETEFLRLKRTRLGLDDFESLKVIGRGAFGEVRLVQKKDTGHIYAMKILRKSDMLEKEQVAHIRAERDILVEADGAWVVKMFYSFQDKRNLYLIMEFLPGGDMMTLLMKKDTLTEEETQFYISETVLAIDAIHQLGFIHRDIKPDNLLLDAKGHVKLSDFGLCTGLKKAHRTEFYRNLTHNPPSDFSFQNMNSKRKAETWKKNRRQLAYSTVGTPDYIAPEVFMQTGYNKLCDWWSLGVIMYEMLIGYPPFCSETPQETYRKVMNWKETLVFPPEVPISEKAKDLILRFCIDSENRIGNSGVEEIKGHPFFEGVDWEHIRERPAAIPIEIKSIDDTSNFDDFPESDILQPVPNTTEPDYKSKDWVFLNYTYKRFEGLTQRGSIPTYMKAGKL
inactive: crizotinib -0.059 | duvelisib -0.007 | tozasertib -0.009 | doramapimod -0.025

SYK (UniProt P43405)
active: [1] -0.479
inactive: lapatinib -0.086 | pictilisib 0.017 | duvelisib 0.004 | gandotinib 0.272 | tozasertib 0.002 | doramapimod 0.021 | bafetinib -0.236 | [2] 0.261

SMC4 (UniProt C9JJ64)
inactive: pictilisib 0.006 | bafetinib -0.251

STK17A (UniProt Q9UEE5)
inactive: [1] 0.315 | gandotinib -0.001 | [2] -0.197

SLC25A36 (UniProt Q96CQ1)
inactive: lapatinib -0.019 | crizotinib 0.022 | [1] 0.029 | duvelisib -0.122 | gandotinib 0.024 | tozasertib -0.09 | doramapimod -0.011 | [2] -0.006

SMYD3 (UniProt Q9H7B4)
inactive: lapatinib 0.017 | pictilisib -0.018 | crizotinib -0.146 | duvelisib 0.062 | tozasertib 0.023 | doramapimod 0.053 | bafetinib -0.062

SMARCA4 isoform 4 (UniProt P51532)
inactive: lapatinib -0.072 | crizotinib 0 | [1] 0.024 | duvelisib -0.068 | gandotinib -0.007 | tozasertib 0.136 | doramapimod -0.048 | [2] -0.012

SLC40A1 (UniProt Q9NP59)
inactive: lapatinib -0.019 | crizotinib 0.111 | [1] -0.164 | duvelisib 0.099 | gandotinib 0.054 | tozasertib -0.035 | doramapimod -0.056 | [2] 0.018

SHB (UniProt Q15464)
inactive: lapatinib -0.07 | crizotinib -0.044 | [1] -0.305 | duvelisib -0.034 | gandotinib 0.186 | doramapimod 0.028 | [2] -0.129

STAR (UniProt P49675)
UniProt P49675, sequence (P49675 whole entry, looked up): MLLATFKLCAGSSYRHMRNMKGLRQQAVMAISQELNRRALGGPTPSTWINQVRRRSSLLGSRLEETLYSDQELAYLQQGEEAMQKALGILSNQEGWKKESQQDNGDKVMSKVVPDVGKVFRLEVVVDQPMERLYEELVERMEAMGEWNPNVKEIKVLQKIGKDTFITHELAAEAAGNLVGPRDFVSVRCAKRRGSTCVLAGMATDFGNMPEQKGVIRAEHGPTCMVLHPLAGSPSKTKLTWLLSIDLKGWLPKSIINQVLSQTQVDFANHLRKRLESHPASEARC
inactive: crizotinib -0.123 | [1] 0.117 | duvelisib 0.017 | gandotinib 0.156 | tozasertib 0.063 | doramapimod 0.019 | [2] 0.142

SRC isoform 2 (UniProt P12931)
UniProt P12931, sequence (P12931 whole entry, looked up): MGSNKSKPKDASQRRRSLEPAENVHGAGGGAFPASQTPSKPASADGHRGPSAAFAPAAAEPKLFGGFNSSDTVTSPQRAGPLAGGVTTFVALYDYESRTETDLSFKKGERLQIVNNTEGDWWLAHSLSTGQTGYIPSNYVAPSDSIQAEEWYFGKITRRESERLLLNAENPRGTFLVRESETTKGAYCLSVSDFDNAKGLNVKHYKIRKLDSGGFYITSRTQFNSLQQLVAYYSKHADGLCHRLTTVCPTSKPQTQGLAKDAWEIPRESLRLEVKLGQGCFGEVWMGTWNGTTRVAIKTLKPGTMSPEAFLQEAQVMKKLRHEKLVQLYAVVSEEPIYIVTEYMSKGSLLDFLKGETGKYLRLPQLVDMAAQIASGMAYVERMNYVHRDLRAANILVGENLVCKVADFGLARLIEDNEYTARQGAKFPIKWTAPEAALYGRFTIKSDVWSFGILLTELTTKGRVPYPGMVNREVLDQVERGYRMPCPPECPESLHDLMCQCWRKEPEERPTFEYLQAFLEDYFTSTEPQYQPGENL
inactive: lapatinib -0.001 | pictilisib -0.078 | [1] 0.151 | duvelisib 0.001 | gandotinib 0.061 | tozasertib 0.098 | bafetinib -0.153 | [2] -0.015

SZT2 (UniProt Q5T011)
inactive: lapatinib 0.275 | pictilisib 0.189 | [1] -0.108 | duvelisib -0.081 | gandotinib -0.17 | tozasertib -0.097 | bafetinib -0.214 | [2] 0.22

SLC35A3 isoform 2 (UniProt Q9Y2D2)
UniProt Q9Y2D2, sequence (Q9Y2D2 whole entry, looked up): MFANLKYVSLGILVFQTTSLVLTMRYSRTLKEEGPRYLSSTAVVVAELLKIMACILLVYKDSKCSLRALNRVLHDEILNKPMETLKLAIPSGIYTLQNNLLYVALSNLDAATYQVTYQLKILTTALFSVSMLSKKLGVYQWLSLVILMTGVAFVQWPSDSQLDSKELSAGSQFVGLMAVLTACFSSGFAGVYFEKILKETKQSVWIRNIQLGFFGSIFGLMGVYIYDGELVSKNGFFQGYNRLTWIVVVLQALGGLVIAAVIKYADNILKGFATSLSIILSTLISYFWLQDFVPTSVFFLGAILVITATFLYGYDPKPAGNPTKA
active: [1] -1.02
inactive: lapatinib -0.097 | crizotinib -0.267 | gandotinib 0.215 | tozasertib 0.032 | doramapimod 0.095 | [2] 0.332

SIN3B (UniProt O75182)
inactive: crizotinib -0.057 | [1] -0.318 | gandotinib 0.116 | tozasertib -0.095 | doramapimod 0.584 | [2] -0.611

SKP2 (UniProt Q13309)
UniProt Q13309, sequence (Q13309 whole entry, looked up): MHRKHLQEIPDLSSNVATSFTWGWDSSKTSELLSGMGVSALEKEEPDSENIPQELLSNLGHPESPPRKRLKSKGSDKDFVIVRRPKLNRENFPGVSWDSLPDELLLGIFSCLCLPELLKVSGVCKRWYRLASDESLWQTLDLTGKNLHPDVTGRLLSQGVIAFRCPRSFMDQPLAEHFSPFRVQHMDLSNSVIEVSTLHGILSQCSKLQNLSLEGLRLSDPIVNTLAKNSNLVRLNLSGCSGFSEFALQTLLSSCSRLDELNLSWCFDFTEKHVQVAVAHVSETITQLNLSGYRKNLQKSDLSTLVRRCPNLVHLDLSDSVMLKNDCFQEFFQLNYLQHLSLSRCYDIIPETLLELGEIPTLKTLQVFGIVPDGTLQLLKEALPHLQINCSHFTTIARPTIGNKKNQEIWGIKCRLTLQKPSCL
inactive: lapatinib -0.275 | crizotinib -0.159 | [1] -0.098 | duvelisib -0.024 | gandotinib -0.075 | tozasertib -0.096 | doramapimod -0.024 | [2] 0.104

TARDBP (UniProt K7EN94)
inactive: tozasertib 0.257

SNAPC2 (UniProt Q13487)
inactive: pictilisib 0.08 | crizotinib -0.007 | [1] 0.024 | duvelisib -0.129 | gandotinib 0.01 | doramapimod 0.03 | bafetinib -0.537 | [2] -0.033

SMC1B isoform 3 (UniProt Q8NDV3)
inactive: lapatinib 0 | pictilisib -0.037 | crizotinib -0.019 | duvelisib 0.015 | tozasertib 0.26 | doramapimod -0.036 | bafetinib -0.093

STK26 isoform 3 (UniProt Q9P289)
inactive: crizotinib 0.095 | duvelisib 0.008 | tozasertib -0.001 | doramapimod -0.416

SNAP23 isoform 2 (UniProt O00161)
inactive: lapatinib 0.075 | [1] 0.188 | gandotinib -0.054 | tozasertib -0.185 | [2] -0.163

SLC12A6 isoform 2 (UniProt Q9UHW9)
inactive: lapatinib -0.019 | crizotinib -0.051 | duvelisib -0.023 | tozasertib 0.068 | doramapimod 0.054

STK17B (UniProt O94768)
UniProt O94768, sequence (O94768 whole entry, looked up): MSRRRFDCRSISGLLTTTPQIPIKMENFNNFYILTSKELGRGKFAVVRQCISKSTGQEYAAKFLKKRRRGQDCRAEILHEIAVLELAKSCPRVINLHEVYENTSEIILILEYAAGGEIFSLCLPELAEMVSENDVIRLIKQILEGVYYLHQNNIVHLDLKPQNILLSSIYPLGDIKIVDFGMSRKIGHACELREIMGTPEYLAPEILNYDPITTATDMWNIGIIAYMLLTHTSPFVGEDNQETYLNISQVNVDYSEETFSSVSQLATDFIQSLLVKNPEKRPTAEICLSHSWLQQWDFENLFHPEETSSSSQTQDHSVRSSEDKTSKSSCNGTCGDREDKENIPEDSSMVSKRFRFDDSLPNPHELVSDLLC
inactive: crizotinib -0.255 | duvelisib 0 | doramapimod -0.117
